{"source": "PubChem BioAssay AID584", "about": "(National Center for Advancing Translational Sciences (NCATS), 2007)", "note": "Among all 71,000 compounds or so, about 65 (0.09%) were called active. The sample holds actives, similar compounds and a random draw of the others, so the mix is not that of the screen. The call rests on the fitted dose curve; in most records, active means well fitted curve in the direction sought with a large enough effect; inconclusive means small, poorly fitted or top-dose-only effect; inactive means flat fitted curve, though single readings scatter. On the % scale 0 is the no-effect control and ±100 the full control effect.", "data": [{"target": "Beta-lactamase (Escherichia coli (strain K12)) (UniProt P00811)", "sequence (P00811 whole entry, looked up)": "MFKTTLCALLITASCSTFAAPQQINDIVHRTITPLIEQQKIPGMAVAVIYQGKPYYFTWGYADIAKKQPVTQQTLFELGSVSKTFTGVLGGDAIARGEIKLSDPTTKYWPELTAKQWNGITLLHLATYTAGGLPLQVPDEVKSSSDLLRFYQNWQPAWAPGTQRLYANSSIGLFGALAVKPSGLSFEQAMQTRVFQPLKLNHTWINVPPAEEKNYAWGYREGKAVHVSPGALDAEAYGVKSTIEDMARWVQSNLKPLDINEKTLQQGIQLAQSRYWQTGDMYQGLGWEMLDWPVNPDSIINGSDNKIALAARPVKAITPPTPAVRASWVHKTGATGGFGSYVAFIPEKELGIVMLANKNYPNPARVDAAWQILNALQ", "test": "Promiscuous and Specific Inhibitors of AmpC Beta-Lactamase (assay with detergent)", "settings": "purified AmpC, nitrocefin hydrolysis with detergent; series mostly up to 28.7 µM", "method": "NIH Molecular Libraries Screening Centers Network [MLSCN]\nNIH Chemical Genomics Center [NCGC]\nPI Name: Shoichet, Brian K.\nThis aggregation profiling approach exploits the sensitivity of aggregate formation to detergent. Inhibition of b-lactamase is measured in the presence and absence of 0.01% Triton X-100. This particular assay had the prescence of 0.01% Triton X-100. See Pubchem assay \"Promiscuous and Specific Inhibitors of AmpC Beta-Lactamase (assay without detergent)\" for related screen. Compounds that inhibit only in the absence of detergent are considered likely promiscuous aggregators.\nA screen of 1,030 compounds was performed in Brian Shoichet's lab in 96-well format. AmpC activity was measured by following the absorbance at 480 nm. Nitrocefin is a chromogenic substrate: while nitrocefin is yellow (lmax 390 nm), the product of its hydrolysis is red (lmax 486 nm, 17,000 M-1). AmpC beta lactamase was provided by Brian Shoichet and Brian Feng, UCSF.\nNCGC Assay Protocol Summary:\n20 mM phosphate buffer, pH 7.0\nTriton X-100: No Detergent screen: 0.0001%, Detergent screen: 0.01%.\nBuffer in columns 3 and 4 as negative control (no enzyme).\n5.3 nM AmpC in columns 1, 2, 5-48. Titration of UCSF compound 9 control (from 10 mM, then 1:2) pin-transferred to column 2. Column 1 is neutral (100% activity).\nSix uL of reagents were dispensed to 1536-well Greiner black clear bottom plates. Compounds and controls (23 nL) were transferred via Kalypsys PinTool. The plates were incubated for 15 min at room temperature, and then 2 uL of 800 uM solution of nitrocefin was added to start the reaction. The plates were immediately transferred to and read every 20 seconds for 4 min on ViewLux (Perkin-Elmer) High-throughput CCD imager using 480 nm absorbance protocol. During dispense, reagent bottles were kept submerged into 4 deg C water bath.\nKeywords: NIH Roadmap, MLSCN, MLI, MLSMR, qHTS, NCGC, AmpC Beta-Lactamase, Aggregation", "values": [{"compound": "O=C(c1ccccc1-c1ccccc1)N1CCOCC1", "activity change, negative = inhibition": "inactive"}, {"compound": "COc1cc(C[C@H](C)N)c(OC)cc1I", "activity change, negative = inhibition": "inactive"}, {"compound": "O=C(Nc1ccccc1F)c1cc(S(=O)(=O)N2CCCCC2)cs1", "activity change, negative = inhibition": "inactive"}, {"compound": "O=C(CSc1nc2ccccc2o1)N1CCN(c2ccc(Cl)cc2)CC1", "activity change, negative = inhibition": "inactive"}, {"compound": "Cc1cc(C(=O)O)ccc1[N+](=O)[O-]", "activity change, negative = inhibition": "inactive"}, {"compound": "c1ccc2nc(C3=NCCN3)cnc2c1", "activity change, negative = inhibition": "inactive"}, {"compound": "COc1ccc2[nH]c(=O)c(CN(Cc3nnnn3CCc3ccccc3)CC3CCCO3)cc2c1", "note": "(stereo unspecified)", "activity change, negative = inhibition": "inactive"}, {"compound": "O=C(C(NS(=O)(=O)c1cccc2nsnc12)c1ccccc1)N1CCN(c2ccccn2)CC1", "note": "(stereo unspecified)", "activity change, negative = inhibition": "inactive"}, {"compound": "CC12CN(Cc3ccccc3)CC(C)(CN(Cc3ccccc3)C1)C2=NO", "activity change, negative = inhibition": "inactive"}, {"compound": "NC(=NC(=O)c1ccccc1)C1=C(O)CCC1=O", "activity change, negative = inhibition": "inactive"}, {"compound": "CCOC(=O)c1nnn(-c2nc(OC)nc(N(C)C)n2)c1-c1ccccc1", "activity change, negative = inhibition": "inactive"}, {"compound": "COc1ccccc1CN1CC2(CCN(S(=O)(=O)c3ccccc3)CC2)C1", "activity change, negative = inhibition": "inactive"}, {"compound": "COC(=O)c1ccc(NC(=O)CSc2nnc(-c3ccncc3)n2C)cc1", "activity change, negative = inhibition": "inactive"}, {"compound": "COc1cc(Br)cc(/C=N/c2ncn[nH]2)c1O", "activity change, negative = inhibition": "inactive"}, {"compound": "CCCCSc1nnc(-c2ccc(NC(=O)CC)cc2)n1C", "activity change, negative = inhibition": "inactive"}, {"compound": "CCn1c(=O)cc(SCC(=O)NCc2ccc3c(c2)OCO3)c2ccccc21", "activity change, negative = inhibition": "inactive"}, {"compound": "O=C(O)C(=O)Cc1ccc2c(c1)OCO2", "activity change, negative = inhibition": "-2% [at 5.75 µM] (inactive)"}, {"compound": "CCCCCCn1c(CN2CCCC(C)C2)nc2c1c(=O)n(C)c(=O)n2C", "note": "(stereo unspecified)", "activity change, negative = inhibition": "inactive"}, {"compound": "O=S(=O)(Nc1ccc2nc(-c3ccco3)[nH]c2c1)c1ccccc1", "activity change, negative = inhibition": "inactive"}, {"compound": "C[C@H]1O[C@@H](CC(=O)O)Cc2c1c(O)c1c(O)cc(-c3cc(=O)c4c(=O)c5c(c(=O)c=4c3=O)C[C@H](CC(=O)O)O[C@@H]5C)c(O)c1c2O", "activity change, negative = inhibition": "-3.2% [at 5.75 µM] (inactive)"}, {"compound": "O=C(Nc1ccc(NC(=O)c2cccs2)cn1)c1ccco1", "activity change, negative = inhibition": "inactive"}, {"compound": "CCCCOc1ccc(Cl)cc1CSc1nncn1N", "activity change, negative = inhibition": "inactive"}, {"compound": "Cc1ccc(F)cc1NC(=O)c1ccc2c(c1)OCO2", "activity change, negative = inhibition": "inactive"}, {"compound": "COc1ccccc1-c1nc(C(F)(F)F)c(OC)o1", "activity change, negative = inhibition": "inactive"}, {"compound": "COc1ccc(CCNc2ncnc3nc[nH]c23)cc1OC", "activity change, negative = inhibition": "inactive"}, {"compound": "COC(=O)c1oc2ccc(Br)cc2c1NC(C)=O", "activity change, negative = inhibition": "inactive"}, {"compound": "COCC(C)NC(=O)c1ccc(Cl)c(Cl)c1", "note": "(stereo unspecified)", "activity change, negative = inhibition": "inactive"}, {"compound": "COc1ccccc1OCCOc1ccc(/C=N/n2cnnc2)cc1", "activity change, negative = inhibition": "inactive"}, {"compound": "O=C(NCc1ccccn1)Nc1ccc(F)cc1", "activity change, negative = inhibition": "inactive"}, {"compound": "COc1ccc(-c2noc(COc3ccc(Cl)c(C)c3)n2)cc1", "activity change, negative = inhibition": "inactive"}, {"compound": "CCC(=O)Nc1ccccc1N1CCN(S(C)(=O)=O)CC1", "activity change, negative = inhibition": "inactive"}, {"compound": "CCC(C)(C)n1nnnc1C(c1cccs1)N1CCN(c2nc3ccccc3s2)CC1", "note": "(stereo unspecified)", "activity change, negative = inhibition": "inactive"}, {"compound": "COc1cc(C2C(C#N)=C(C)NC3=C2C(=O)CC(C)(C)C3)ccc1O", "note": "(stereo unspecified)", "activity change, negative = inhibition": "inactive"}, {"compound": "Cc1ccc(-c2ccc(=O)n(CC(=O)NCCCN3CCCCC3)n2)cc1", "activity change, negative = inhibition": "inactive"}, {"compound": "NCCNCC1CCNCC1", "activity change, negative = inhibition": "-0.8% [at 5.75 µM] (inactive)"}, {"compound": "CC(=NCc1ccco1)C1=C(O)c2ccccc2C1=O", "activity change, negative = inhibition": "inactive"}, {"compound": "Cc1ccc(Cn2nnc3c(=O)n(CC(=O)N4CCCCC4)cnc32)cc1", "activity change, negative = inhibition": "inactive"}, {"compound": "O=C(NCc1ccco1)c1ccc(CS(=O)(=O)Cc2ccc(F)cc2)o1", "activity change, negative = inhibition": "inactive"}, {"compound": "Nc1scc(-c2ccncc2)c1Cl", "activity change, negative = inhibition": "inactive"}, {"compound": "COC(=O)Cn1c(=NC(=O)CSCC(=O)Nc2cc(C)on2)sc2ccccc21", "activity change, negative = inhibition": "inactive"}, {"compound": "Cc1ccsc1-c1nc(CSCC(=O)NCCN2CCCC2)c(C)o1", "activity change, negative = inhibition": "inactive"}, {"compound": "CC(C)CC(=O)N=C1SC2CS(=O)(=O)CC2N1CCc1ccccc1", "note": "(stereo unspecified)", "activity change, negative = inhibition": "inactive"}, {"compound": "N#C/C(=C\\c1ccc(O)c(O)c1)C(=O)NCc1ccccc1", "activity change, negative = inhibition": "inactive"}, {"compound": "CC(C)CCNC(=O)CN(C(=O)Cn1nnc(-c2ccc(F)cc2)n1)C1CCCC1", "activity change, negative = inhibition": "inactive"}, {"compound": "COC(=O)[C@@]1(Cc2ccc(OC)cc2)[C@H]2c3cc(C(=O)N4CCCC4)n(Cc4ccc(C(F)(F)F)nc4)c3C[C@H]2CN1C(=O)c1ccccc1", "activity change, negative = inhibition": "inactive"}, {"compound": "COc1ccc(S(=O)(=O)N2CCC(C(=O)N3CCc4ccccc4C3)CC2)cc1OC", "activity change, negative = inhibition": "inactive"}, {"compound": "O=C1c2ccccc2C(Nc2ccc3c(c2)OCCO3)N1Cc1ccco1", "note": "(stereo unspecified)", "activity change, negative = inhibition": "inactive"}, {"compound": "O=C(CS(=O)(=O)c1cn(Cc2cccc(F)c2)c2ccccc12)N1CCCCC1", "activity change, negative = inhibition": "inactive"}, {"compound": "COC(=O)[C@@]1(Cc2ccccc2)[C@H]2c3cc(C(=O)N4CCCC4)n(Cc4ccc(C)o4)c3C[C@H]2CN1C(=O)c1ccccc1", "activity change, negative = inhibition": "inactive"}, {"compound": "O=C(CSc1nnc(-c2ccco2)o1)NCC(=O)c1ccccc1", "activity change, negative = inhibition": "inactive"}, {"compound": "CC(=O)/C(C)=N\\O", "activity change, negative = inhibition": "inactive"}]}]}
